A selection: hits, their analogues and other compounds. The true share with any hit is near 21%.
Pf growth 48h = inhibits P. falciparum growth in the first generation, 48 h; actives 5.9% (n = 310,000); Potency, µM (titrated, usually from 28.7 µM), usual class: inhibitors; P. falciparum luciferase growth in erythrocytes, 48 h; AID 504832
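Read-out is firefly luciferase luminescence from an integrated reporter in P. falciparum, so falling signal marks reduced parasite growth. Infected erythrocytes were at 2% hematocrit and 0.1% parasitemia (final) in Albumax-supplemented RPMI 1640.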
Shiga inhibitor = Shiga toxin inhibition. Vero cells, Shiga toxin protein synthesis inhibition reporter. inhibition, % at 38.7 µM. actives 9.2% (n = 290,000); in the data active means inhibition mostly above about 28%, no sharp cut-off; inactive means mostly below about 43%
Pf growth 96h = P. falciparum growth inhibition at 96 hour, primary screen for plastid delayed-death inhibitors. AID 504834. actives 6.9% (n = 320,000). P. falciparum luciferase reporter growth, 96 h. Potency, µM (top dose mostly 28.7 µM), actives largely listed as inhibitors
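Readout is luminescence from an integrated firefly luciferase in P. falciparum. Red cells, 2% hematocrit and 0.05% parasitemia final, were cultured with compound through two parasite generations (96 hours) at 37 C, 5% CO2.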
SARS PLP yeast = SARS-CoV PLP inhibition in yeast. S. cerevisiae expressing SARS-CoV PLpro, growth rescue. Potency, µM (doses to about 32.9 µM), most hits filed as activators. actives 0.19% (n = 330,000); calls by dose curve; further: nearly all actives have a fitted effect of over 55% in size
NS1 inh = blocks influenza NS1 protein function | actives 0.4% (n = 270,000) | Potency, µM (highest dose often 46.1 µM) | AID 2326; calls by dose curve; further: actives are rising curves; nearly all actives have a fitted effect of over 50% in size
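Read-out: OD600 growth recovery of NS1-expressing budding yeast. Cells grown overnight at 30C in -URA glucose medium, washed, resuspended and diluted 1:100 in 2% galactose assay medium, pH 6.0. Same strain lacking NS1 served as positive control.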
CHX counter = affects cycloheximide protein synthesis inhibition readout, counter-screen | cell reporter, cycloheximide protein synthesis inhibition counterscreen | max response, % | actives 12% (n = 300,000); in the data active means max response mostly above about 13%, no sharp cut-off; inactive means mostly below about 14%; further: read at 38.3 µM for the half of the compounds with a filed dose
Hits are given with their value; 0 = inactive; ? = inconclusive; - = not tested or not shown; [ ] = remark or other dose. Unless noted, the call rests on the fitted dose curve; in most records, active means well fitted inhibition curve with a large enough effect; inconclusive means small, poorly fitted or top-dose-only effect, or another doubt; inactive means no such curve, though single readings can be large or run the other way.

SMILES	Pf growth 48h	Shiga inhibitor	Pf growth 96h	SARS PLP yeast	NS1 inh	CHX counter
CCCCCc1cc(=O)oc2c(C(CCN(CC)CC)c3cc(OC)c(OC)c(OC)c3)c(OC)cc(OC)c12 (centres undefined)	13.1µM	0	3.7µM	0	0	0
C=CCn1c(=O)c2c(C)c(C)sc2n2c(Nc3ccccc3)nnc12	?	0	?	0	0	0
CC(C)CNC(=O)[C@H]1N2C(=O)c3ccccc3C2SC1(C)C (some centres undefined)	-	0	0	0	0	0
CCN(Cc1ccccc1)S(=O)(=O)c1cc2[nH]c(=O)c(=O)[nH]c2cc1C	0	0	?	0	0	0
COCC(=O)N/N=C/c1c(C)[nH]n(-c2ccccc2)c1=O	?	0	0	0	-	0
C=CCn1c(SCC(=O)NCCOC)nnc1-c1cc2c(s1)CCC(CC)C2 (centres undefined)	0	0	0	0	0	15
O=C(Nc1ccccc1Cl)c1ccc([N+](=O)[O-])o1	0	110	0	?	0	60
CCc1n[nH]c2c1/C(=N\O)CC(c1ccccc1)C2 (centres undefined)	?	0	-	0	0	0
O=C(CSc1nnc(Cn2nnc(-c3ccccc3)n2)n1-c1ccccc1)Nc1ccc(F)cc1	9.28µM	0	-	0	0	0
COc1ccc(CN2C[C@H]3CCCN3c3cc(Br)ccc3S2(=O)=O)cc1	-	-	-	0	-	-
Cc1ccc(/C=C/C(=O)c2ccc(O)cc2)cc1	0	49	0	0	0	28
Cn1c(C(=O)N2CCCC(C(=O)NCCCc3ccccc3)C2)cc2sccc21 (centres undefined)	?	0	?	0	0	0
CC(=O)Nc1nc2c(ccc3ccccc32)s1	0	0	10.4µM	0	0	9.9
Cc1ccc(C(=O)N2CCC3(CC2)NCCc2[nH]cnc23)cc1C	0	0	0	0	0	0
Cc1cccc(NC(=O)C2CCN(S(=O)(=O)c3c(C)noc3C)CC2)c1	0	0	0	0	0	0
C=CCn1c(=O)c(C(=O)Nc2ccc(C)cc2)c(O)c2ccccc21	0	-	0	0	0	0
COc1ccc(-c2c(C)nn3c(NC4CCCC4)cc(C)nc23)cc1OC	?	0	?	0	0	0
Cc1ccc(S(=O)(=O)N2CCC(C(=O)N3CCC[C@H]3C(=O)NCc3ccco3)CC2)cc1	12µM	0	13µM	0	0	0
Cc1ccc(-n2cc(C(=O)c3cc(Cl)ccc3O)cc(C#N)c2=O)cc1	3.3µM	0	?	0	0	0
COc1ccccc1NC(=S)NCCc1ccc(OC)c(OC)c1	2.6µM	0	4.7µM	0	0	0
Clc1ccc(/C=C\c2nccc3c2[nH]c2ccccc23)cc1	4.65µM	0	0	0	-	0
Cc1c(-c2nc(N)nc(Nc3ccc(F)cc3)n2)oc2ccccc12	?	84	?	0	0	22
COc1ccc(NC(=O)COC(=O)CCCOc2ccc(Cl)cc2Cl)cc1Cl	0	0	0	0	0	0
CC1=C([N+](=O)[O-])C(c2ccccc2)NC(=O)N1 (centres undefined)	0	-	?	0	0	0
Cc1cc2nc(N3CCN(C(=O)c4ccco4)CC3)sc2cc1C	0	-	0	0	-	-
SMILES	Pf growth 48h	Shiga inhibitor	Pf growth 96h	SARS PLP yeast	NS1 inh	CHX counter
O=C(Nc1nc(-c2ccc(S(=O)(=O)N3CCCCCC3)cc2)cs1)c1cccs1	?	0	0	0	0	0
CCC1=NN2C(=N)/C(=C\c3ccc(OCc4cc(=O)n5nc(CC)sc5n4)c(OC)c3)C(=O)N=C2S1	?	0	0	0	-	0
CNC(=S)c1cc(C(C)(C)C)c(O)c(C(C)(C)C)c1	?	0	?	0	0	0
CC(/C=C/c1ccccc1)=N/NC(=O)CNC(=O)c1ccccc1F	0	0	0	0	-	0
COCCn1c(SCC(=O)Nc2ccc(S(=O)(=O)N3CCOCC3)cc2)nc2ccccc21	10µM	0	0	0	0	0
Cc1ccn2c(NC3CCCCC3)c(-c3cccc(-c4cccc(Cl)c4)c3)nc2c1	8.3µM	-	10µM	0	-	-
Oc1cc(NCc2ccccc2)cc2cccnc12	1.85µM	-	2.62µM	0	-	-
COc1ccc([C@@H]2[C@@H]3C(=O)N(C(C)(C)C)C(=O)[C@@H]3[C@]3(Cc4ccc(Cl)cc4)C(=O)N(c4ccc(C)cc4)C(=O)N23)cc1	13µM	-	6.6µM	0	-	-
O=C1NC(=O)N(Cc2ccco2)C(=O)/C1=C/c1cccn1CCOc1ccccc1Cl	0	70	0	0	?	23
COc1ccc(N=C2SCC(c3ccccc3)=NN2C)cc1	2.6µM	0	0	0	0	29
CC1=NN(C(N)=S)C(=O)C1N=Nc1ccc(C)c(Br)c1 (centres undefined)	-	59	0	0	0	36
Cc1ccc(NC(=O)N2CCCC(c3ccccc3)C2)cc1 (centres undefined)	0	0	0	0	0	22.3
COc1ccc(Oc2ccccc2C#N)cc1	0	0	0[1.15 µM]	0	0	0
CCCN1C(=O)c2ccccc2NC1c1ccc(Cl)c(Cl)c1 (centres undefined)	?	0	9.3µM	0	0	0
COC(=O)c1cc(=O)nc2sc(-c3cccs3)nn12	0	0	-	0	0	0
CCCn1ncc(CN2CCC(N3CCC(C(=O)N4CCOCC4)CC3)CC2)c1C	0	0	0	0	0	0
COc1cccc(C(=O)CC(C#N)c2ccc(F)cc2)c1 (centres undefined)	?	26	0	0	0	0
Cc1ccccc1NS(=O)(=O)c1cc(OCC(N)=O)c(C)cc1Cl	0	0	10.4µM	0	0	0
O=C(Nc1nc(-c2ccc3ccccc3c2)cs1)C1CCN(S(=O)(=O)c2cccs2)CC1	?	0	?	0	0	0
CCOC(=O)c1ccc(Nc2ccc(-c3ccc(OC)c(OC)c3)nn2)cc1	12µM	0	0	0	0	0
CCCc1nc(SCc2cccnc2)c2c(=O)n(C)c(=O)n(C)c2n1	13.1µM	0	?	0	0	0
CCC(C)NC(=O)C1=C(C)C(=O)OC12CCC(C)CC2 (centres undefined)	0	0	0	0	0	0
N#Cc1c(NC(=O)CCCC(=O)O)sc2c1CCCCC2	0	112	0	0	0	34
COc1ccc(-c2cc(C(=O)Nc3c(C)n(C)n(-c4ccccc4)c3=O)no2)cc1	?	0	8.3µM	0	-	0
CN(C(=O)CSc1nc(N)nn1-c1ccccc1)c1ccccc1	-	0	?	0	0	0
OC(COC(c1ccccc1)c1ccccc1)CN1CCOCC1 (centres undefined)	0	0	0	0	-	0
CCOC(=O)CNc1ccc(OC(F)(F)F)cc1	0	0	0	0	0	0
c1ccc(CN2CCN(CCOCCOc3ccc4c(c3)CCC4)CC2)cc1	0	0	0	0	0	0

Assay outcomes deposited in PubChem by National Center for Advancing Translational Sciences (NCATS).
